Source: PubChem BioAssay AID1347426 (Functional Genomics Laboratory (NCATS/FGL), 2020)
The campaign covered roughly 31,000 sequences. About 1,400 (4.5%) were called active.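 How the source made its calls: active means median seed-adjusted z-score above 1 or below -1; inactive means the rest.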 Only a selection was taken, and actives are over-represented in it overall.

Test: Novel Modifiers of Survival Motor Neuron (SMN) Protein: Gene Identification via Genome-wide siRNA Screen;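 further: luminescence tracks full-length SMN protein made from the SMN2 reporter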
Conditions: HEK293T SMN2-luciferase reporter, siRNA knockdown, 72 h; actives lie on both sides
How it was run: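 Steps: spot 1 pmol siRNA, add Lipofectamine RNAiMax in serum-free DMEM, seed HEK293T SMN2–luciferase reporter cells; incubate 72 h at 37 °C; add ONE-Glo; normalize luminescence to control siRNA, log10, MAD. Candidates: |MAD| > 1.0.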

Sequence | median seed-adjusted z-score
GGAUCGUGGUCUUUCCAAATT against FNTA | 1.04 (active)
GGUUCACUUUGAUAGUACUTT against CLCA4 | 0.186 (inactive)
CCAGUUCUUUAGGAUCUAUTT against GPR141 | -0.777 (inactive)
UCACUGUCCCAGACACCAATT against EPO | 0.148 (inactive)
CACGAGGAGUGGACAAUAUTT against UCK1 | -0.599 (inactive)
GGUGAGAUGUGGUCUAUAUTT against HES7 | -0.286 (inactive)
CGAGAAAGAAUUCCACUUUTT against HOXC5 | 0.507 (inactive)
GGAUCGUGGUUGCAGGGAUTT against DNASE1 | -0.35 (inactive)
GCAUAGACACCAUCAUCAATT against GCLC | -0.21 (inactive)
GGCAAAAAGCUGACUGAGATT against GPD1 | 0.558 (inactive)
GAAUGUUCAAGAUCGAUUUTT against RANBP2 | 1.53 (active)
CCUGUAGAUUUGUCAACUATT against RANBP2 | 1.53 (active)
GGCUAGUGAUCGACCGUAATT against FADS1 | -0.905 (inactive)
GGAAUACUCAGAUCGGGAATT against MAP3K3 | -0.182 (inactive)
UGAUCAUUGUCCCUACAGATT against SERPINA3 | 0.125 (inactive)
GACUCCCUGCUUUCAAUAATT against SALL2 | 0.504 (inactive)
UGAGAUUUCGGAAUCAGAATT against TSPAN31 | -1.13 (active)
GCUGUGGAUUGUCCAACAATT against NPY5R | 0.213 (inactive)
CGGCAGACACUGAACAUCATT against SLC6A18 | 0.148 (inactive)
GGAUGUGGGUUUACUCUUUTT against SLC1A5 | -0.104 (inactive)
CUUAAUCACUUGCAUAAAATT against GALR1 | -0.721 (inactive)
CAGCCGCUCUCGUCAAUGUTT against GGTLC2 | -0.288 (inactive)

Sequence | median seed-adjusted z-score
GGAUGAUCGUGACAAGUUUTT against ATP1B3 | -0.225 (inactive)
GAAAGAUCCCUAUGGAAAATT against CAMK2G | -0.107 (inactive)
GCCUAUCCUAGAACCAUCATT against KLK14 | -0.0998 (inactive)
CCAAGUUUAUAUCAUAUUATT against GNG4 | -0.188 (inactive)
GGGAUCUAGUGAAUAAACUTT against EIF2B4 | 0 (inactive)
AGUUACUACCUUAUCCUCATT against POU2F2 | 0.163 (inactive)
GCACGCGGCUAUACAAUCATT against SLC25A34 | -0.256 (inactive)
GGUUUGUGGUGGAAGAUUATT against PLCD3 | 0.228 (inactive)
CAUUCACUUUGACACCAUATT against HSD17B7 | 0.0836 (inactive)
CAAAACUAGUAAUCCUUAUTT against CDK8 | -1.47 (active)
GCAAUGCGUUCUUUCUAAATT against SIGLEC11 | -0.395 (inactive)
GAAUUUUGAUGGACAAGUUTT against RAG2 | 0.138 (inactive)
GCCCGACUCUCUAAUGGAATT against PRKD3 | -0.906 (inactive)
GUACCCAAGUAACAACUGUTT against CXCL11 | -0.135 (inactive)
UUUUUGAUGUGGACUCAAATT against USP18 | -0.326 (inactive)
CAUCAGCUUCCGCAACUUUTT against LRP3 | -1.05 (active)
GGAAGAACCAGAGUGUGAATT against C1RL | -0.148 (inactive)
GCAUUGGUCUAGAGCUUUATT against SCPEP1 | -0.99 (inactive)
CAACAAGUGUAACGACGAUTT against SMPD3 | -0.0115 (inactive)
GCUCUACGCAAGGAGAUCATT against BATF | -0.0501 (inactive)
ACCUCGGACUGGUACAUGATT against SLC38A3 | -0.177 (inactive)
GUAGAUAUGUGGAAACGGATT against FAM48A | -0.506 (inactive)

Sequence | median seed-adjusted z-score
AGAUCAACCCAGAUAACUATT against INCENP | -0.339 (inactive)
GGACUUCUUUUGUCAUGCATT against BCKDHB | 0.366 (inactive)
GCGCGCUACUUUGGGAUAATT against POLR2E | -1.25 (active)
GCCUGUCCUUCUCCAUUGATT against ISX | 1.99 (active)
AGUGCGCCCAGAAUCUAAATT against ZNF689 | 0.448 (inactive)
GGAUCUAUCUUAACGACCATT against GAN | -1.07 (active)
AGAUAGAAGGGACACCAUUTT against NDUFB3 | -0.00982 (inactive)
GAUUGCAUAUUACAAACGATT against GIN1 | -0.0585 (inactive)
UGAAUUUCGUAGUUCCAUATT against CNOT8 | 0.375 (inactive)
CACUAAACGAGGAUUCCUATT against YWHAH | -0.125 (inactive)
GCAUGCUGUUAGCCGAUAATT against TOMM70A | 0.0717 (inactive)
AGCACUGCAUGUUCACCGATT against KLHL25 | -0.0146 (inactive)
AGAACAACCUGGACUAUAUTT against PPP5C | 0.473 (inactive)
GCUCUUCUAGACAUCGAUATT against NUBP1 | -0.0975 (inactive)
GGUGGUGAAUGAAGGUUCATT against HINT1 | 0.873 (inactive)
GAGGUGAUCUUAGACCUGATT against QSOX2 | 0.498 (inactive)
ACAACAUGAAGGUCCUCUATT against THY1 | -1.1 (active)
GCAAUAUGUUUAUCCAUAATT against CSE1L | 0.425 (inactive)
CGGCAAUCCUUACGGCUAATT against DSG4 | -0.0211 (inactive)
UGGACACCGUCACCAUGAATT against GPR78 | 0.607 (inactive)
CCUUCAUUGAGGACCUGAATT against PTP4A3 | 0.354 (inactive)
GCUGGUUAGGAACCGCUCATT against ZNF579 | -0.0604 (inactive)

Sequence | median seed-adjusted z-score
GUGGUGGGCUUAUCCUCUATT against NRXN3 | 0.897 (inactive)
GAGGGUCUCUUCUUAAGUATT against CAD | 2.37 (active)
AGCUCAACGUGCUGGAUUATT against PIP5KL1 | -0.819 (inactive)
UGACGUAGGCAUAAACGGATT against PCDH11Y | 0.186 (inactive)
CACUAGUUUUGUUAGCGAATT against ATP13A4 | -1.09 (active)
CAUGUAAACUUGCUGUUUUTT against CKS1B | 0.00314 (inactive)
CAUCAAUGACUCACCCUUUTT against RTN4R | -0.536 (inactive)
GCUCAGUUCUCGUCAAGGATT against ARIH2 | 0.0449 (inactive)
CAGUGAAGAUAAAAUUCAATT against CRIP3 | 1.7 (active)
AGAUACUCACGGACAUUAUTT against COASY | 0 (inactive)
AGAAAGUACUGCACAGAGATT against PCDH8 | -1.03 (active)
GCUUUUCCCGGUCAGAUCATT against KLF12 | -0.0892 (inactive)
GAAAGAUGUUGGGAAUAAATT against ST6GAL2 | 0.054 (inactive)
CGAAGUUCAAGUAUAGGUATT against RAG1 | -1.35 (active)
UGAAAAACAUUAACAAGCATT against RNASE7 | 1.07 (active)
GGAUGGUUGUGAGCCGCUATT against ZNF784 | 0.291 (inactive)
GGAGGUGACCUUCCAGGAATT against RAB17 | 0.473 (inactive)
GGCGAAUUCCAUACCGUUATT against NEK2 | -0.276 (inactive)
CAACAUUCAUGGACGGGAATT against SLC2A7 | -0.0337 (inactive)
CCUUUUUGCUGGACACUGUTT against PLEKHF1 | 0.055 (inactive)
CACCCACCGCCACAAUAAATT against BSG | 0.211 (inactive)
GGAGUGUGCUGAAGACCUATT against GFER | 0.402 (inactive)

Sequence | median seed-adjusted z-score
GCCUAGAAGUGGAACGUGUTT against IFT57 | -1.1 (active)
GGACAUACACUGAGAGUCATT against PDLIM2 | 0.267 (inactive)
GGGUCCAACAUUCCGAAUATT against CHD1 | -1.03 (active)
GCUUCUAAAUGUGAGACGATT against GCNT4 | -0.0629 (inactive)
UCAUGUGCCUGGAAAUUAATT against AIRE | 0.308 (inactive)
CCUCAAUACUCCGCAAAUATT against NMNAT2 | -1.58 (active)
CAGCUUCAGGAGAAUGAAATT against PPP1CC | -0.344 (inactive)
AAACAAUGGUUUGUGCAAATT against UCRC | -0.93 (inactive)
GCAUUGCCUCUAUACCAGATT against MALT1 | 0.442 (inactive)
GAGUCUAUCUUGAUAAUCUTT against PPWD1 | -0.341 (inactive)
AAAGCACAGUGUUAAAUGATT against TAC1 | 0.0499 (inactive)
GGAAUGGAAUGAUCGGUGATT against GRIN2A | 0.025 (inactive)
GAUAUUGAGCGGUUACAAATT against ATP7B | 0.0947 (inactive)
GUUCUGCCCUCAUACCCUUTT against IL9R | -1.33 (active)
GGCGAAAAAUUGCUACCGATT against PSMC2 | -1.96 (active)
GGCAUACAGUUCCGAGAAATT against AGL | -0.385 (inactive)
CGAUGGGUAUGAGCCUGGATT against ATHL1 | 0 (inactive)
GAAACGAACUGGGCAGUAUTT against FGF2 | 0.0208 (inactive)
GCAUCCUUACAGCACUGCATT against XRCC3 | 0.332 (inactive)
GGAUGACUACAGGCAAGAATT against GPA33 | 0.138 (inactive)
